IL1B secr inh – qHTS for Inhibitors of Inflammasome Signaling: IL-1-beta AlphaLISA Primary Screen; 4.7% of 360,000 active; activity change, % at 57.5 µM; THP-1 LPS/ATP IL-1B secretion, AlphaLISA, 16 h; stronger effect = lower value; in the data active = activity change below about -50%; inconclusive = mostly about -30% to -49%; note: % is set by controls: 0 for no effect and ±100 for the full control effect
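THP-1 cells pretreated 1 hr with compounds (up to 57.5 uM final), then stimulated with LPS (250 ng/mL final) plus ATP (1.25 mM final); secreted IL-1B measured by AlphaLISA after 16 hr, decreased signal indicating inhibition.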
TDP1 cell CPT – qHTS for Inhibitors of human tyrosyl-DNA phosphodiesterase 1 (TDP1): qHTS in cells in presence of CPT; chicken DT40 Tdp1-/-;hTDP1 cells + 20 nM CPT, ATP luminescence, 48 h; Potency, µM (titrated, usually from 46.2 µM), for inactives: at the highest dose activity change, negative = growth inhibition, usual class: inhibitors; 12% of 420,000 active; AID 686979, 2013; note: potency is the fitted concentration of half-maximal effect; % is set by controls: 0 for no effect and ±100 for the full control effect; nearly all actives have a fitted effect of over 55% in size
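Chicken DT40 Tdp1-/- cells complemented with human TDP1, 400 cells/well, exposed to compounds plus 20 nM camptothecin for at least 48 h at 37 C; viability read as ATP content by CellTiter-Glo luminescence.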
DT40 TDP1 no CPT – qHTS for Inhibitors of human tyrosyl-DNA phosphodiesterase 1 (TDP1): qHTS in cells in absence of CPT. AID 686978, 2013. 15% of 420,000 active. Potency, µM (titrated, usually from 46.2 µM), inactives show at the top dose activity change, negative = growth inhibition, most hits filed as inhibitors. DT40 Tdp1-/- hTDP1 cells, no CPT, ATP luminescence, 48 h; note: potency is the fitted concentration of half-maximal effect; % is set by controls: 0 for no effect and ±100 for the full control effect; nearly all actives have a fitted effect of over 55% in size
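A cellular qHTS used chicken DT40 cells lacking endogenous Tdp1 but carrying stably transfected human TDP1. Compounds were applied without camptothecin, and cell growth kinetics were judged by ATP-dependent luminescence after ≥48 hr.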
HepG2 viability – qHTS for Inhibitors of TGF-b: Cytotox Counterscreen; HepG2 CAGA-GFP viability, ATP luminescence, 18 h; Potency, µM (top dose mostly 46.1 µM), for inactives: at the highest dose activity change, negative = cytotoxicity, hits mostly cytotoxic; 0.76% of 410,000 active; AID 588856, 2011; note: potency is the fitted concentration of half-maximal effect
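CellTiter-Glo luminescence gave cytotoxicity after 18 hours at 37 degrees C. The cells were HepG2 CAGA-GFP in 1% FBS DMEM, stimulated with 500 pg/mL TGF-beta after compound addition. %Activity was normalised to no-cell wells (complete cell-killing) and DMSO (no toxicity), and curves were fitted and classified.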
TDP1 block – qHTS Assay for Inhibitors of Tyrosyl-DNA Phosphodiesterase (TDP1); recombinant TDP1, AlphaScreen DNA substrate cleavage; 0.28% of 350,000 active; AID 485290, 2010; Potency, µM (doses to about 130 µM), without a hit: top-dose activity change, negative = inhibition, usual class: inhibitors; Tyrosyl-DNA phosphodiesterase 1 (Homo sapiens), Q9NUW8; note: potency is the fitted concentration of half-maximal effect; % is set by controls: 0 for no effect and ±100 for the full control effect; nearly all actives have a fitted effect of over 40% in size
Target sequence (Q9NUW8 whole entry, looked up): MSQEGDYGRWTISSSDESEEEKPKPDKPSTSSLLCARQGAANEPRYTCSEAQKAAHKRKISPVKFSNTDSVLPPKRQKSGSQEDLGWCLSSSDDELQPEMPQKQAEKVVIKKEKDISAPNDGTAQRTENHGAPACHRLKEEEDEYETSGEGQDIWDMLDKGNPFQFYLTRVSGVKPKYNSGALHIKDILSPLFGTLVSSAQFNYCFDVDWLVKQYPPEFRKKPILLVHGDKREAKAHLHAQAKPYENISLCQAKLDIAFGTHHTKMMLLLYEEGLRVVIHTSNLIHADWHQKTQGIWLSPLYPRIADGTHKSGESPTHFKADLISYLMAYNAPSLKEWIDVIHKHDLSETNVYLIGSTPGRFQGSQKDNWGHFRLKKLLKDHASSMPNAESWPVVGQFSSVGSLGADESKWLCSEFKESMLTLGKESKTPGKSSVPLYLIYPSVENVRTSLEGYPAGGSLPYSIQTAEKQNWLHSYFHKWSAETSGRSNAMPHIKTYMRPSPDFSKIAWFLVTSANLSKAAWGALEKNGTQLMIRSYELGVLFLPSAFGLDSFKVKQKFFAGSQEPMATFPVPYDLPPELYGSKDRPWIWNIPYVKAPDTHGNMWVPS
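Tdp1 1 nM final; 15 min RT w/ cpd; substrate 15 nM, 5 min; beads 10 ug/ml, 10 min; AlphaScreen read. Neg ctrl: no enzyme.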
TGFb SMAD3 inh – qHTS for Inhibitors of TGF-b. HepG2 CAGA-GFP TGF-b/SMAD3 reporter, GFP fluorescence, 18 h; TGF-beta stimulated, 500 pg/mL final. Potency, µM (series often up to 46.1 µM), without a hit: top-dose activity, negative = inhibition, actives largely listed as inhibitors. 1.2% of 410,000 active; note: potency is the fitted concentration of half-maximal effect; % is set by controls: 0 for no effect and ±100 for the full control effect; nearly all actives have a fitted effect of over 65% in size
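HEPG2 CAGA-GFP cells (1000/well, DMEM with 1% FBS) were pre-incubated 2 h at 37 degrees C, given compound by pin tool, then stimulated with TGF-beta at 500 pg/mL final for 18 h before per-cell GFP fluorescence imaging.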
* marks the source's active call; other numbers are inactive results; [ ] = remark or other dose. Most compounds without a hit are left out; they make up all but 18% or so of the library. Unless noted, calls come from the whole dose curve; as a rule, active = well fitted curve in the direction sought with a large enough effect; inconclusive = small, poorly fitted or top-dose-only effect, or another doubt; inactive = no such curve, though single readings can be large; an effect the other way counts as inactive or inconclusive.

COc1ccc(CNC(=O)C(OC(=O)c2ccco2)c2ccc(F)cc2)cc1 (configuration not stated) was read as IL1B secr inh 2, TDP1 cell CPT -12%, DT40 TDP1 no CPT -12%, HepG2 viability -1%, TDP1 block 4% and TGFb SMAD3 inh -22%.
For CN(C)S(=O)(=O)c1ccc(NC(=O)CN2CCN(C(c3ccccc3)c3ccccc3)CC2)cc1 the results were IL1B secr inh 11, TDP1 cell CPT inconclusive, DT40 TDP1 no CPT 21µM*, HepG2 viability -10%, TDP1 block 1% and TGFb SMAD3 inh -5%.
COc1ccc(C2C(=O)N(C3CCCCCC3)CC(=O)N2Cc2ccccc2)cc1 (configuration not stated) was read as TDP1 cell CPT 23µM*, DT40 TDP1 no CPT 26µM*, HepG2 viability -27%, TDP1 block 3% and TGFb SMAD3 inh -12%.
[O-]/[N+](=C\c1ccco1)c1ccc(Cl)cc1 was read as IL1B secr inh -3, TDP1 cell CPT inconclusive, DT40 TDP1 no CPT inconclusive, HepG2 viability -12%, TDP1 block 4% and TGFb SMAD3 inh -2%.
`O=C(NCC1CCC2(CCN(Cc3ccc4ncccc4c3)CC2)O1)C1CCCO1` (configuration not stated) gave TDP1 cell CPT -7% and DT40 TDP1 no CPT -14%.
Screening COc1cccc(CNC(=O)CSCc2cnn(-c3ccccc3)c2-n2cccc2)c1OC returned IL1B secr inh inconclusive, TDP1 cell CPT 26µM*, DT40 TDP1 no CPT inconclusive, HepG2 viability -16%, TDP1 block 8% and TGFb SMAD3 inh -1%.
Screening COCCn1c(=O)c(CCc2ccccc2)nc2cnc(N3CCN(C)CC3)nc21 returned TDP1 cell CPT -16% and DT40 TDP1 no CPT -22%.
Screening CC(=O)OC1CC2C(C)(C)C(O)CC[C@@]2(C)C2CC[C@@]3(C)C(c4ccoc4)OC(=O)C4OC43[C@]12C (some centres not stated) returned TDP1 cell CPT inconclusive, DT40 TDP1 no CPT 21µM* and TDP1 block 15%[56.1 µM].
`OCCCNc1ncnc2c1cnn2-c1ccc(Cl)cc1` gave IL1B secr inh -23, TDP1 cell CPT -23%, DT40 TDP1 no CPT inconclusive, HepG2 viability -11% and TGFb SMAD3 inh 2%.
COc1ccc(N2C(=O)c3ccc(C(=O)Nc4cc(OC)ccc4OC)cc3C2=O)cc1 was read as IL1B secr inh -4, TDP1 cell CPT 1%, DT40 TDP1 no CPT -15%, HepG2 viability -4% and TGFb SMAD3 inh -3%.
`CCC(=O)N1CCc2cc(Br)cc(S(=O)(=O)N3CCC(C(=O)Nc4ccc(OC)cc4)CC3)c21` gave TDP1 cell CPT inconclusive, DT40 TDP1 no CPT inconclusive, HepG2 viability -1%, TDP1 block 3% and TGFb SMAD3 inh inconclusive.
`CC(=O)Nc1sc2c(c1C(c1cccc(Cl)c1)N1CCN(CCO)CC1)CCCC2` (configuration not stated) gave IL1B secr inh -16, TDP1 cell CPT 16µM*, DT40 TDP1 no CPT 26µM*, HepG2 viability -36%, TDP1 block 8% and TGFb SMAD3 inh inconclusive.
`Cc1ccc(-n2cc(CNCCCn3cccn3)c(-c3cccc(C)c3)n2)cc1` gave IL1B secr inh -99*, TDP1 cell CPT 13µM*, DT40 TDP1 no CPT 16µM*, HepG2 viability -99% and TGFb SMAD3 inh inconclusive.
For CCOC(=O)C1CC2=C(CC(C)(C)CC2=O)N(CCOC)C1=O (configuration not stated) the results were IL1B secr inh 1, TDP1 cell CPT 0%, DT40 TDP1 no CPT -16%, HepG2 viability -1% and TGFb SMAD3 inh -18%.
COc1ccc(C)cc1NC(=O)CCN1CC(C)OC(C)C1 (configuration not stated) was read as IL1B secr inh 45, TDP1 cell CPT 0%, DT40 TDP1 no CPT -2%, HepG2 viability -22%, TDP1 block 3% and TGFb SMAD3 inh -6%.
`COC(=O)/C=C1\OC(C2CC2)c2ccccc21` (configuration not stated) gave IL1B secr inh 17, TDP1 cell CPT 8.2µM* and DT40 TDP1 no CPT 16µM*.
`COc1cc(/C=N/NC(=O)c2ccccn2)ccc1OC(=O)c1ccccc1Br` gave IL1B secr inh inactive, TDP1 cell CPT inconclusive, DT40 TDP1 no CPT inconclusive, HepG2 viability -35%, TDP1 block 4%[56.1 µM] and TGFb SMAD3 inh -26%.
For O=C(COC(=O)C1(c2ccccc2F)CCCC1)N1CCNC1=O the results were IL1B secr inh 2, TDP1 cell CPT -13%, DT40 TDP1 no CPT -13%, HepG2 viability 0%, TDP1 block -10% and TGFb SMAD3 inh -1%.
`CC(=O)c1ccc(Nc2ccc([N+](=O)[O-])c3nonc23)cc1` gave IL1B secr inh -12, TDP1 cell CPT inconclusive, DT40 TDP1 no CPT 23µM*, HepG2 viability -19% and TGFb SMAD3 inh 11µM*.
CC(=O)c1cccc(-c2ccnc3c2CC(C(=O)Nc2ccc(Cl)c(C(F)(F)F)c2)O3)c1 (configuration not stated) was read as IL1B secr inh 94, TDP1 cell CPT 21µM*, DT40 TDP1 no CPT inconclusive, HepG2 viability -23% and TGFb SMAD3 inh 13µM*.
N#C/C(=C\c1ccc(N2CCOCC2)o1)C(=O)NCCc1ccccc1 was read as IL1B secr inh -51*, TDP1 cell CPT inconclusive, DT40 TDP1 no CPT inconclusive, HepG2 viability -1%, TDP1 block 6% and TGFb SMAD3 inh 103%.
`O=C(Nc1ccc2oc(-c3cccnc3)nc2c1)c1ccc([N+](=O)[O-])o1` gave TDP1 cell CPT 6.5µM*, DT40 TDP1 no CPT 8.2µM*, HepG2 viability 5%, TDP1 block 7% and TGFb SMAD3 inh inconclusive.
Screening COC(=O)C(C)NC(=O)C1CCCN1C(=O)CNC(=O)OCc1ccccc1 (configuration not stated) returned IL1B secr inh 10, TDP1 cell CPT -22%, DT40 TDP1 no CPT -17%, HepG2 viability -1% and TGFb SMAD3 inh 0%.

Screening results (PubChem BioAssay)
